Each structure is given as a SMILES string. A number with no mark means an inactive call. Inconclusive results are not listed. The source made the active and inactive calls.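 The calls were made as follows, unless noted: active = cell viability at or below a set limit in both duplicate runs, the limit being the all-compound median minus 4 SD (cut at about 23% in these data, passing the limit was not always enough); inconclusive = no clear call, values can overlap the other calls; inactive = the rest.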

The first test can be described thus: doxorubicin toxicity protection in MRP-1 cells – H69AR cells, CellTiter-Glo, duplicate, MRP-1 activator project, pilot screen (AID 807;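 active = viability increase at or above a cutoff of the median across tested compounds plus 3 SD, cut at about 8.5% in these data, passing the limit was not always enough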;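 also: compound pretreatment 18-22 h then 72 h combined with doxorubicin; 0% = doxorubicin alone and 100% = vehicle without doxorubicin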). Conditions: H69AR viability with doxorubicin, CellTiter-Glo luminescence; at 10 µM; hits give high values. A general note: In ATP-based viability assays light output follows the ATP content of the culture.
For the compound `CCOCCCNC(=O)Cn1cc2c(n1)CCCC2`, the viability increase was -0.46%.
Same read-out and setting: under `Cc1nn(-c2ccccc2)c2sc(C(=O)n3cccn3)cc12` stands -3.24%; under `COc1ccccc1N1C(=O)N(C(C)=O)C2C1Nc1ccccc1N2C` (stereo not drawn), -5.51%.
Regarding `COCCOC(=O)C1=C(C)NC2=C(C(=O)CC(C)(C)C2)C1c1ccc2c(c1)OCO2` (stereo not drawn), the viability increase is -1.42%.
On the same count and under the same terms, under `CC(C)NS(=O)(=O)c1ccc(NC(=O)c2cccnc2)cc1` stands -0.51%.
Same read-out and setting: under `CCCCCn1c(NCc2ccco2)nc2ccccc21` stands -5.56%; under `O=C(Cn1cnc2c(cnn2-c2ccccc2)c1=O)NC1CCCC1`, 1.03%.
Still for that read-out and setting: under `Nc1cc(-c2cccc(F)c2)nn1S(=O)(=O)c1cccc2nsnc12` stands -2.16%.
In the case of `COc1ccc(C/C(O)=C(\C#N)c2nc3ccccc3[nH]2)cc1OC`, the viability increase was -1.93%.
Still for that read-out and setting: under `O=C(NCCN1C(=O)C2C3C=CC(C3)C2C1=O)Nc1cccnc1` (stereo not drawn) stands -1.57%; under `CN(C)C(=O)c1nnc(Cc2ccc(Cl)cc2)o1`, 2.17%; under `C=CCOC(=O)C1CC=CCC1C(=O)Oc1ccc(F)cc1F` (stereo not drawn), -1.32%.
Still for that read-out and setting: under `Cc1nnc(SCC(=O)N2CCOCC2)n1C` stands -0.95%; under `Cc1cc(NCc2ccc3c(c2)OCO3)n2nc(C)nc2n1`, -0.9%.
For the compound `Cc1ccc(-c2nn3c(C)nnc3s2)cc1NC(=O)c1ccco1`, the viability increase is -5.34%.
Turning to `CN1CCCN(Cc2ccccc2C(F)(F)F)CC1`, the viability increase is -1.78%.
As for `CCOc1ccccc1N1CCN(C(=O)c2cc(C)oc2C)CC1`, the viability increase is -3.37%.
Take `CC(CCc1ccco1)NC(=O)Cn1nc(Cc2ccncc2)c2ccccc2c1=O` (stereo not drawn): the viability increase was -4.14%.
On the same count and under the same terms, under `CNC(=O)c1ccsc1NC(=O)c1ccc(Cl)s1` stands -3.2%; under `O=C(O)c1ccc(CSc2nnc(-c3ccco3)o2)cc1`, 0.19%; under `CCN1C(=O)CSc2ccc(C(=O)OC)cc21`, -1.33%.
The same measure, in the same setting: under `CCOc1ccc(Oc2nc(NCC(C)C)nc(OC)n2)nn1` stands 0.16%.

Another test in a line: viability of HCT116 without oncogenic beta-catenin – human colon tumor cells, pilot screen (AID 823).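 Also: 0% = wells killed by 20 µM Hyamine and 100% = untreated DMSO cell wells.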 Conditions: HCT116 beta-catenin knockout viability, CellTiter-Glo, 60 h; at 10 µM; hits give low values.
What is called viability is a read-out of living cells in per cent, often relative to untreated cells. As for `O=C(CSc1ccc2nnc(-c3ccc(F)cc3)n2n1)N1CCOCC1`, the viability was 105%.
Still for that read-out and setting: under `COC(=O)CN1C(=O)COc2ccc(Cl)cc21` stands 104%.
Same read-out and setting: under `CCOC(=O)C1CCCN(C(=O)Cn2sc3nc(C)cc(C)c3c2=O)C1` (stereo not drawn) stands 3.38% (active).
On the same count and under the same terms, under `O=C(NCc1cccs1)c1cnc2sccn2c1=O` stands 99.3%.
As for `COC(=O)c1cn(NC(=O)c2ccncc2)c(=O)c2ccccc12`, the viability is 98.3%.
Same read-out and setting: under `Cc1ccccc1C(=O)Nc1ccccc1` stands 96.1%; under `CC(Oc1ccccc1F)C(=O)NCCN1CCCCC1` (stereo not drawn), 91.9%.
Still for that read-out and setting: under `O=C(Cn1cc2c(n1)CCCCC2)NC1CCCCCC1` stands 97.1%; under `COc1ccccc1OCCC(=O)OCC(=O)NC(=O)NC(C)(C)C`, 85.7%; under `COc1ccc(OC)c(NC(=O)C2CCCN2C(=O)C2CCC(C)CC2)c1` (stereo not drawn), 88.5%.
The same measure, in the same setting: under `Cc1ccc2oc(=O)c3cnn(CC(=O)NC4CCCCC4C)c3c2c1` (stereo not drawn) stands 95.1%; under `O=C(Nc1nc(-c2ccccn2)cs1)C1COc2ccccc2O1` (stereo not drawn), 10.3% (active); under `O=C(Nc1ccc(Cl)cc1)C1CC2CCCC(C1)C2=O` (stereo not drawn), 97.2%.
As to `O=C(NCc1ccc2c(c1)OCO2)c1cnc2n(c1=O)CCS2`, the viability is 95.9%.
Same read-out and setting: under `CC(C)(Oc1ccc(-c2ccco2)cc1)C(=O)O` stands 97.8%.
Take `Cc1cc(S(=O)(=O)N2CCN(Cc3ccccc3)CC2)c(C)s1`: the viability was 77.1%.
Same read-out and setting: under `c1ccc(CSc2nnc(-c3ccncc3)o2)cc1` stands 109%; under `CC(=O)c1cccc(NC(=O)c2cnn3ccccc23)c1`, 95.5%.
On the same count and under the same terms, under `CCOCCCNC(=O)Cn1cc2c(n1)CCCC2` stands 105%; under `Cc1nn(-c2ccccc2)c2sc(C(=O)n3cccn3)cc12`, 89.8%.
Same read-out and setting: under `COc1ccccc1N1C(=O)N(C(C)=O)C2C1Nc1ccccc1N2C` (stereo not drawn) stands 78.2%; under `COCCOC(=O)C1=C(C)NC2=C(C(=O)CC(C)(C)C2)C1c1ccc2c(c1)OCO2` (stereo not drawn), 92.9%; under `CC(C)NS(=O)(=O)c1ccc(NC(=O)c2cccnc2)cc1`, 112%.
With `CCCCCn1c(NCc2ccco2)nc2ccccc21`, the viability was 84.9%.
In the case of `O=C(Cn1cnc2c(cnn2-c2ccccc2)c1=O)NC1CCCC1`, the viability was 99.2%.
For `Nc1cc(-c2cccc(F)c2)nn1S(=O)(=O)c1cccc2nsnc12`, the viability was 68.5%.

The values above are taken from PubChem BioAssay.
